Only some compounds are listed: those with a hit (about 22% of all), similar ones and a draw of the others.
Pf growth 96h: inhibits malaria parasite growth, 96 h; P. falciparum luciferase reporter growth, 96 h; Potency, µM (highest dose often 28.7 µM), hits mostly inhibitors; actives 6.9% (n = 320,000); AID 504834
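Cell-based qHTS: luciferase-tagged P. falciparum in erythrocytes (2% hematocrit, 0.05% parasitemia final) incubated with compounds for 96 hours, 37 C, 5% CO2; luciferase detection reagent then added and luminescence measured.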
LmPK inhibitor: blocks Leishmania mexicana pyruvate kinase activity. Q27686. purified LmPK, Kinase-Glo ATP luminescence, 1 h. Potency, µM (top dose mostly 57.5 µM), most hits filed as inhibitors. actives 0.37% (n = 290,000)
Target sequence (Q27686 whole entry, looked up): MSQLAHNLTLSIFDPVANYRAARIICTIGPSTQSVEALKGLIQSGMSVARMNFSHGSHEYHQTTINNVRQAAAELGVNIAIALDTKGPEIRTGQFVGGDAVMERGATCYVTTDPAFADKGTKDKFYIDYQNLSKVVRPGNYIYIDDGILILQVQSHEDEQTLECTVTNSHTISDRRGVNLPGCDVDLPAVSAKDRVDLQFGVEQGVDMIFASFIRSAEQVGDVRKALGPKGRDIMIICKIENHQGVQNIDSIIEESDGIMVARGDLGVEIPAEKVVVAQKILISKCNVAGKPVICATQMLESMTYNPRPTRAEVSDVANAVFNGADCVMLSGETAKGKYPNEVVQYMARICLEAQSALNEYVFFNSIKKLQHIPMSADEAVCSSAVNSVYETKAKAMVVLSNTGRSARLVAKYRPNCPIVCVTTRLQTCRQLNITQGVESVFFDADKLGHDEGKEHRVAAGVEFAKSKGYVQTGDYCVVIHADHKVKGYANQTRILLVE
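qHTS format; LmPK 0.1 nM; substrates PEP 0.5 mM and ADP 0.1 mM. One-hour room-temperature incubation, then coupled luciferase luminescence; 0.5 nM enzyme wells mark activation.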
Cycloheximide cs: affects cycloheximide protein synthesis inhibition readout, counter-screen; actives 12% (n = 300,000); max response, %; cell reporter, cycloheximide protein synthesis inhibition counterscreen; in the data active means max response mostly above about 13%, no sharp cut-off; inactive means mostly below about 14%; further: read at 38.3 µM for the half of the compounds with a filed dose
Pf growth 48h: inhibits P. falciparum growth in the first generation, 48 h | P. falciparum luciferase growth in erythrocytes, 48 h | Potency, µM (doses to about 28.7 µM), hits mostly inhibitors | actives 5.9% (n = 310,000) | AID 504832
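Here the parasites carry a stable luciferase gene and grow inside erythrocytes in Albumax-based RPMI medium with compound for one erythrocytic cycle. Activity is scored as loss of luminescent signal.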
Shiga toxin inh: blocks Shiga toxin action in Vero cells. inhibition, % at 38.7 µM. Vero cells, Shiga toxin protein synthesis inhibition reporter. AID 2315. actives 9.2% (n = 290,000); in the data active means inhibition mostly above about 28%, no sharp cut-off; inactive means mostly below about 43%
A number is an active result; . = inactive; ? = inconclusive; / = no result given; [ ] = another dose, or the depositor's remark. Unless noted, the call rests on the fitted dose curve; in most records, active means well fitted inhibition curve with a large enough effect; inconclusive means small, poorly fitted or top-dose-only effect, or another doubt; inactive means no such curve, though single readings can be large or run the other way.

SMILES	Pf growth 96h	LmPK inhibitor	Cycloheximide cs	Pf growth 48h	Shiga toxin inh
CCOc1cc(/C=C(\C#N)C(N)=O)ccc1OS(=O)(=O)c1ccccc1	.	.	.	.	.
Cc1ccc(OCCn2c(=O)n(C)c3ccccc32)cc1	.	.	42	.	105
O=c1[nH]n2c(=O)c3c([nH]c2c1N=Nc1cccc(Cl)c1)CCC3	?	.	.	.	.
Cn1c(N)c(C(=O)NCc2ccccc2)sc1=S	.	.	.	.	.
O=C(CCNS(=O)(=O)c1ccccc1)N1CCOCC1	.	.	.	.	.
O=C(OCC1COc2ccccc2O1)c1ccccc1F (centres undefined)	.	.	19.0	/	.
Cc1cc(/C=C2/C(=N)N3C(=NC2=O)SN=C3S(C)(=O)=O)c(C)n1-c1ccc(F)cc1	.	.[11.5 µM]	.	?	.
O=C(Nc1ccccc1F)NC1CC1	.	.	.	.	52.1
Oc1ccccc1CNCC12CC3CC(CC(C3)C1)C2	0.083µM	.	.	0.1µM	.
O=S(=O)(NC(=S)NC1CCCCC1)c1ccc(Cl)cc1	0.522µM	.	.	.	.
O=C(CSc1nnnn1C1CCCC1)N1CCOCC1	?	.	36	.	.
O=C(Cc1ccccc1F)Nc1ccccc1-c1ccccc1	.	.	27	.	70
COc1ccc(OCc2nnc(SCC(=O)Nc3cccc(C(C)=O)c3)o2)cc1	.	/	/	.	/
COc1cccc(CNC(=O)CC2C(=O)NCCN2Cc2ccoc2)c1OC (centres undefined)	11.7µM	.	.	?	.
Cc1ccc(N(Cc2cc(=O)[nH]c3ccccc23)C(=O)CCl)c(C)c1	6.57µM	.	.	9.28µM	.
Cc1cc(=O)[nH]c(N/N=C/c2cc(C)n(-c3ccccc3)c2C)n1	?	.	34	?	95
Cc1nc(N2CCN(Cc3ccc4c(c3)OCO4)CC2)c2cc(-c3ccccc3)sc2n1	?	.	.	11.7µM	.
COc1ccc(OCCn2c(C)c(/C=N/n3cnnc3)c3ccccc32)cc1	12µM	.	.	?	.
Cc1ccc(NC(=O)Nc2ncnc3nc[nH]c23)cc1	.	.	22	.	41
O=C(OCc1c(F)cccc1Cl)c1cc([N+](=O)[O-])ccc1N1CCOCC1	.	/	/	?	/
Cc1cccc(C)c1NC(=O)C1CCN(S(C)(=O)=O)CC1	?	.	.	.	.
Oc1ccc2c(ccc3[nH]cnc32)c1	.	.	28	?	51
O=C(O)C1=C(CSc2nnnn2CS(=O)(=O)O)CS[C@@H]2[C@H](NC(=O)[C@H](O)c3ccccc3)C(=O)N12	.	/	/	.	/
COc1ccccc1/C=C/C1(C(=O)NC2CCCC2)CC(=O)N1c1ccccc1 (centres undefined)	?	.	.	?	.
Nc1cc(N)nc(SCCOc2ccccc2F)n1	.	.	70	.	121
SMILES	Pf growth 96h	LmPK inhibitor	Cycloheximide cs	Pf growth 48h	Shiga toxin inh
O=[N+]([O-])c1ccc(/C=N/Nc2nc(N3CCCCC3)nc(N3CCCCC3)n2)cc1	.	.	.	?	.
Cc1c(CCOC(=O)C23CC4CC(CC(C)(C4)C2)C3)sc[n+]1Cc1ccccc1	12µM	.	.	3.3µM	.
CC(NC(=O)Nc1ccc(Cl)c(Cl)c1)C(c1ccccc1)N1CCOCC1 (centres undefined)	5.2µM	.	.	?	.
Cc1nn(-c2ccc(N3CCCCC3)nn2)c(C)c1CCC(=O)Nc1ccc(F)cc1	?	.	34	.	55
Cc1nc(-c2cn[nH]c2-c2ccc(O)cc2O)cs1	.	.	.	.	.
Cc1cc(SCC(=O)N(C)CC(=O)Nc2ccc(F)cc2)nc2ccccc12	.	.	.	.	.
COc1ccc(C(C(=O)NC2CCCCC2)N(C(=O)CCl)c2ccc(OC)cc2)cc1 (centres undefined)	9.3µM	.	.	.	.
O=C(CSc1nc(=O)n2ccccc2n1)N1CCN(c2ccccc2)CC1	.	/	/	.	/
COc1cccc(-c2cc(C(=O)N3CCc4ccccc4C3)[nH]n2)c1	?	.	26.4	.	38.1
CCC(=O)/C=C1/Sc2ccc(OC)cc2N1CC	.	.	.	?	.
O=C1C(C=NCCN2CCOCC2)=C(O)c2ccccc21	?	.	47	.	84
COc1ccccc1NC(=O)CC1COc2ccccc2O1 (centres undefined)	/	.	.	.	.
COc1ccccc1NC(=O)NCCCCc1ccccc1	?	.	.	?	.
O=C(Nc1ccccc1N1CCCCC1)c1cc(S(=O)(=O)N2CCOCC2)ccc1F	.	/	/	10µM	/
CN1CCCC(OC(=O)c2ccccc2Br)C1 (centres undefined)	.	.	.	.	.
CC(C)C(=O)C1=Cc2cc([N+](=O)[O-])ccc2OC1N1CCOCC1 (centres undefined)	.	.	.	.	.
CC(C)CC(=O)Nc1nnc(SCC(=O)NC2CCCCC2)s1	?	.	.	.	.
CC(C)OCCCNC(=O)C1CCN(S(=O)(=O)N2CCCC2)CC1	?	.	.	.	.
COc1ccc(-n2c(SC3CCOC3=O)nc3ccccc3c2=O)cc1OC (centres undefined)	.	.	38.3	.	.
Cc1sc(NC(=O)C2=COCCO2)c(C(N)=O)c1C	.	/	/	.	/
C/C(=N/NC(=O)CNC(=O)c1cccnc1)c1cccc([N+](=O)[O-])c1	?	.	.	.	.
CC1Cc2cc(S(=O)(=O)N3CCN(c4ccc(Cl)cc4)CC3)ccc2N1C(=O)C1CC1 (centres undefined)	15µM	.	.	?	.
N#CCNC1CC(=O)N(c2ccccc2)C1=O (centres undefined)	.	.	.	.	.
CCOC(=O)C1=C(C)N=C2SC=C(C)N2C1c1ccc(OC)cc1 (centres undefined)	.	.	.	.	.
COc1cccc(C(=O)COc2ccc(NC(=O)c3cccs3)cc2)c1	?	.	18.8	11.7µM	.
SMILES	Pf growth 96h	LmPK inhibitor	Cycloheximide cs	Pf growth 48h	Shiga toxin inh
O=C(Cn1cnc2ccccc2c1=O)c1ccc(OC(F)F)cc1	.	.	34	.	57
N#Cc1c(NC(=O)C2CC(c3c(F)cccc3Cl)=NO2)sc2c1CCC2 (centres undefined)	.	.	23.4	.	35.6
Cc1cc(=O)oc2c(C)c(OCC(=O)NCC3CCC(C(=O)O)CC3)ccc12 (centres undefined)	.	.	.	.	.
C/C(=N\NC(=O)CSc1nc(C)cc(C)n1)c1ccc2c(c1)OCCO2	?	.[11.5 µM]	37.6	.	84.0
COc1cccc(NC(=O)c2ccc3c(c2)CCN3S(C)(=O)=O)c1	.	.	17	.	50
COCCNC(=O)Cn1cc(/C=N/NC(=O)c2ccc(Oc3ccc(O)cc3)cc2)c2ccccc21	.	.	.	.	.
COc1ccc(-c2nc(SC)n(S(=O)(=O)c3ccccc3)n2)cc1	/	.	28	.	96
